Measured values taken from PubChem BioAssay AID488890 (Southern Research Specialized Biocontainment Screening …, 2010).
About 1,300 (0.41%) of roughly 320,000 compounds were called active. About 3% were inconclusive and are not listed. How the calls were made is not given here. A selection follows. Entries with a potency or affinity are not part of this list.

Assay: growth inhibition of non-replicating M. tuberculosis (AID 488890);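 further: plate controls were DMSO cells for no effect and high antibiotic wells for full effect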
Conditions: Mycobacterium tuberculosis non-replicating, at 25 µM, stronger effect = higher value
With CCCc1nc2oc3c(NCCOCCO)ncnc3c2c2c1COC(C)(C)C2 the inhibition was -8.1%. CCCN(CC(=O)Nc1ccc(F)c(F)c1F)CC(=O)Nc1c(C)n(C)n(-c2ccccc2)c1=O showed an inhibition of 37.8%. COc1ccccc1-n1nnnc1SCC(=O)NC1CCCCC1 showed an inhibition of 2.38%. In the case of Cc1[nH]c(C)c(S(=O)(=O)Nc2cccc(Cl)c2C)c1C(=O)N1CCCC1, the inhibition is reported as 6.67%. Cc1ccsc1/C=N/NC(=O)CN1CCN(Cc2ccccc2)CC1 gave an inhibition of -0.88%. For O=C(NCC1CCCO1)NC12CC3CC(CC(C3)C1)C2 (configuration not stated), the inhibition was -2.4%. Work on COC(=O)N/N=C/c1ccc([N+](=O)[O-])o1 yielded an inhibition of 70.7%. Cc1ccccc1OCC(=O)N/N=C/C=C/c1ccccc1 showed an inhibition of -6.11%. With O=C(COc1ccccc1[N+](=O)[O-])N/N=C/C=C/c1ccco1 the inhibition was 12.5%. For COc1ccc(C(=O)NCC(=O)N/N=C/c2ccco2)cc1OC, the inhibition was -11.6%. With CCCCCC(=O)N/N=C/c1ccc([N+](=O)[O-])o1 the inhibition was 73.3%. In the case of CCOC(=O)N/N=C\c1ccc([N+](=O)[O-])o1, the inhibition is reported as 59.1%. Cc1cc(C)cc(OCC(=O)N/N=C/c2ccco2)c1 gave an inhibition of 9.16%. For COc1ccc(C(=O)NCC(=O)N/N=C/c2ccc(C)o2)cc1OC, the inhibition was 24.5%. Compound COc1ccc(CN2CCNC(=O)C2CC(=O)N(C)Cc2nccn2C)cc1OC (configuration not stated) has an inhibition of -4.39%. For NS(=O)(=O)c1ccc(CNC(=O)c2ccc3c(c2)OCO3)cc1, the inhibition was -8.29%. CC1CCC2C(=O)N(c3cccc(C(=O)Nc4ccc(F)cc4)c3)C(=O)C2C1 (configuration not stated) gave an inhibition of 0.0133%. Work on Cc1cc(C)c[n+](CC(=O)c2ccc(C)c([N+](=O)[O-])c2)c1 yielded an inhibition of 11.3%. For COc1ccc(Cl)cc1NC(=O)CN(C)C(=O)/C=C/c1ccco1, the inhibition was 25.2%. Compound CCc1nc2ccccc2n1CC(=O)N1CCN(S(=O)(=O)c2cccc(C(F)(F)F)c2)CC1 has an inhibition of 11.4%. With Cc1ccc(NC(=O)C2CCN(C(=O)c3ccc(Cl)cc3)CC2)nc1 the inhibition was 11.3%. C/C(=N\Nc1ccc(Cl)cc1)c1ccncc1 showed an inhibition of 31.7%. For Cc1ccc(OCC(=O)N/N=C/c2ccco2)cc1, the inhibition was 36.5%. Compound CCCOc1ccc(CCC(=O)N/N=C/c2ccncc2)cc1 has an inhibition of 25.7%. CCCC(=O)Nc1ccc(C(=O)N/N=C/c2ccc([N+](=O)[O-])o2)cc1 showed an inhibition of 77.6%. Compound Cc1ccc(NC(=O)CCC(=O)N/N=C/c2ccc([N+](=O)[O-])o2)cc1C has an inhibition of 8.35%. For CCCOc1ccc(CCC(=O)N/N=C/c2ccco2)cc1, the inhibition was 64.4%. Cc1ccccc1OCC(=O)N/N=C/c1ccc([N+](=O)[O-])o1 showed an inhibition of 78.1%. With O=S(=O)(Nc1ccc(Nc2ccccc2)cc1)c1ccc(F)cc1 the inhibition was 45.8%. In the case of O=C(COC(=O)c1ccc2ncsc2c1)NCc1ccccc1Cl, the inhibition is reported as 19.4%. CC(=O)Nc1ccc(S(=O)(=O)N2CCSC2C(=O)O)cc1 (configuration not stated) showed an inhibition of 1.73%. With CCN(CC)S(=O)(=O)c1ccc(Oc2ccccc2)cc1 the inhibition was 30.3%. COc1ccc2c(Cl)c(C(=O)N/N=C/c3c(C)[nH]c4ccccc34)sc2c1 showed an inhibition of -5.52%. CC(C)C(c1nnnn1Cc1ccccc1)N1CCc2ccccc2C1 (configuration not stated) showed an inhibition of 11%. Cc1cccc(N2C(=O)/C(=C/c3ccccn3)SC2=S)c1 gave an inhibition of 0.34%. Cc1ccc(C)c2[nH]c(=O)c(CCNC(=O)c3ccc(Br)o3)cc12 gave an inhibition of -3.61%. Work on COc1ccc(CCNC(=O)COc2ccc(-c3ccc(C)cc3)cc2)cc1OC yielded an inhibition of 25.9%. For O=C(Nc1ccc(Cl)c(Cl)c1)Nc1ccc(Br)cc1F, the inhibition was 75.2%. O=[N+]([O-])c1ccc(-n2nnnc2-c2ccccc2)cc1 gave an inhibition of -9.53%. In the case of O=[N+]([O-])c1cccc(-c2nnnn2-c2cccc(F)c2)c1, the inhibition is reported as -0.82%. In the case of CC(C)[C@H](NC(=O)C1CCN(S(=O)(=O)c2ccc(F)cc2)CC1)C(=O)NCc1ccco1, the inhibition is reported as 8.72%. Work on COc1cc(OC)cc(C(=O)N[C@H](C(=O)OCC(N)=O)C(C)C)c1 yielded an inhibition of -12.8%. CCNC(=O)N(C)C[C@H]1N[C@@](C)(C(=O)OC)[C@H]2C(=O)N(C)C(=O)[C@@H]12 showed an inhibition of 2.38%. CNC(=S)NNc1nc(N2CCOCC2)nc(N2CCOCC2)n1 gave an inhibition of -5%. Cc1ccc(NC(=O)C2=C(O)c3sccc3N(C)S2(=O)=O)cc1 showed an inhibition of 18.9%. For Cc1cccc(C(=O)N/N=C2\CS(=O)(=O)N(C)c3ccsc32)c1, the inhibition was 56.1%. CN1c2ccsc2/C(=N/NC(=O)c2c(F)cccc2F)CS1(=O)=O showed an inhibition of -25.7%. In the case of CCCC(=O)N/N=C1\CS(=O)(=O)N(C)c2ccsc21, the inhibition is reported as 1.81%. With Cc1ccccc1NC(=O)C1C2C=CC(C3CC23)C1C(=O)O (configuration not stated) the inhibition was -10.4%. Cc1ccc(NC(=O)c2ccc3snnc3c2)cc1C gave an inhibition of -6.47%. Compound O=C(CCN1CCN(C/C=C/c2ccccc2)CC1)Nc1ccccc1F has an inhibition of -1.04%. For COc1ccc2[nH]c(=O)c(C(=O)O)cc2c1, the inhibition was -0.72%. O=C(N/N=C/c1ccccn1)c1ccc([N+](=O)[O-])cc1Cl gave an inhibition of 74.4%. In the case of O=C(N/N=C/c1ccccn1)c1ccc(NC(=O)c2cccc([N+](=O)[O-])c2)cc1, the inhibition is reported as 7.23%. Compound O=C(N/N=C/c1ccc2nccnc2c1)c1cccc([N+](=O)[O-])c1 has an inhibition of -21.3%. O=C(N/N=C/c1ccccn1)c1ccncc1 gave an inhibition of 75.3%. CCCCC(CCC(=O)Nc1ccn(-c2ccccc2)n1)C(=O)O (configuration not stated) gave an inhibition of -15.5%. In the case of Cc1nnc(C)n1N, the inhibition is reported as -10.3%. Work on COc1ccc(NC(=O)CN2CCN(C(=O)C3CCCO3)CC2)c(OC)c1 (configuration not stated) yielded an inhibition of -13.5%. With O=C(NC1CCOc2ccccc21)c1ccccn1 (configuration not stated) the inhibition was 75.5%. O=C(NC1CCCc2ccccc21)c1ccc(Cl)nc1 (configuration not stated) showed an inhibition of 72.1%. With O=C(O)c1cc(N/N=C/c2c(O)ccc3ccccc23)ccc1Cl the inhibition was 0.25%. For COc1ccc2ccccc2c1/C=N/Nc1ccc(Cl)c(C(=O)O)c1, the inhibition was -12.5%. CC(C)(C)OCC1CO1 (configuration not stated) showed an inhibition of -2.36%. In the case of Cc1ccccc1SCC(=O)Nc1ccc(N2CCOCC2)cc1, the inhibition is reported as 0.16%. Work on COc1ccccc1Nc1nn2c(=O)c3ccc(C(=O)N4CCC(C)CC4)cc3nc2s1 yielded an inhibition of 33.4%. In the case of COc1nc(OC)nc(Oc2ccc(Cl)cc2[N+](=O)[O-])n1, the inhibition is reported as 2.78%. COc1ccc(OCCNc2cc(Cl)ccc2[N+](=O)[O-])cc1 gave an inhibition of -1.86%. CCc1ccccc1OCCCN1CCCC1 gave an inhibition of 4.44%. With Cc1cc(-n2cnnn2)ccc1C(C)C the inhibition was 9.21%. Cn1c(-c2ccc(Cl)cc2)cnc1N gave an inhibition of 52.6%. In the case of Nc1cccn2c(-c3ccc(Cl)c(Cl)c3)cnc12, the inhibition is reported as 54.7%. Work on COc1ccc(C(C)=O)cc1CSc1nc(C)cc(C)n1 yielded an inhibition of 6.97%. Compound O=C(O)C(Br)CBr (configuration not stated) has an inhibition of 20.6%. Work on Cc1cc(C)c2c(=O)n(CC(=O)N3CCC(N4CCCCC4)CC3)sc2n1 yielded an inhibition of -11.9%. CCCNC(=O)Cn1sc2nc(C)cc(C)c2c1=O showed an inhibition of 2.63%. Work on Cc1cccc(N2CCN(C(=O)Cn3nc(C)n4cccc4c3=O)CC2C)c1 (configuration not stated) yielded an inhibition of -17.1%. In the case of Cc1cc(C)c2c(=O)n(CC(=O)NC3CCCC3)sc2n1, the inhibition is reported as 6.3%. For Cc1c(Cl)cccc1NC(=O)Cn1cc(C(F)(F)F)cc(Cl)c1=O, the inhibition was 3.98%. For Cc1c(Cl)cccc1NC(=O)Cn1cccc1, the inhibition was 4.11%. Compound COCCCn1nnnc1SCC(=O)N1c2ccccc2CC1C (configuration not stated) has an inhibition of 0.95%. In the case of CC(=O)Nc1ccc2c(c1)C(=O)N(C1CCCCC1)C2=O, the inhibition is reported as -7.24%. Work on CCOc1ccc(OCCC(=O)OCC(=O)N2CCN(S(=O)(=O)c3ccc(Cl)cc3)CC2)cc1 yielded an inhibition of 40.6%. Cc1ccc(NC(=O)C(C)SCc2nc3sc(C)c(C)c3c(=O)[nH]2)nc1 (configuration not stated) gave an inhibition of -7.05%. In the case of C[C@H](NC(=O)[C@@H]1Cc2ccccc2CN1C(=O)OC(C)(C)C)C(=O)NCC1CCCO1 (some centres not stated), the inhibition is reported as 6.8%. Compound O=C(O)c1ccc(NCc2nc3ccccc3n2CCOc2ccccc2Cl)cc1 has an inhibition of 30.7%. CC(=O)Nc1nc2ccccc2n1CCN(C)C gave an inhibition of 14.6%. Nc1nc2ccccc2n1CCOc1ccc(Cl)cc1 gave an inhibition of 79%. In the case of Nc1nc2ccccc2n1CCOc1ccc(F)cc1, the inhibition is reported as 11%. Work on O=C(CCc1nnc(CCCCc2ccccc2)o1)NCCC1CCCCO1 (configuration not stated) yielded an inhibition of 15.1%. With CCCNC(=O)N1CCN(S(=O)(=O)c2ccc3c(c2)OCCO3)CC1 the inhibition was 1.44%. With CCCNC(=O)NC(=O)CN1CCCC1c1ccc2c(c1)OCCO2 (configuration not stated) the inhibition was -16.2%. With CCOC(=O)c1c(CC(C)C)csc1/N=C/C1C(=O)CC(C)(C)CC1=O the inhibition was -10.2%. Work on OCC1(Cc2ccc(F)cc2)CCCN(CCCC(F)(F)F)C1 (configuration not stated) yielded an inhibition of -19.8%. With Cc1ccc(S(=O)(=O)N2[C@@H](c3ccc4c(c3)OCO4)C(C(=O)O)=C[C@H]2C(C)(C)C)cc1 the inhibition was 41.7%. CC1Cc2ccccc2N1C(=O)COC(=O)c1cc(Br)ccc1O (configuration not stated) gave an inhibition of 62.7%. Work on O=C(CCC(=O)c1cccs1)c1cccs1 yielded an inhibition of 68.8%. In the case of O=C(CCC(=O)N1CCN(c2ccccn2)CC1)c1cccs1, the inhibition is reported as -4.25%. Cc1ccc(NC(=O)N2CCCCCC2)c(C)c1 gave an inhibition of -16.7%. Work on Cc1cccc(-c2c3c(=O)n(C)c(=O)n(C)c3cn2-c2ccc(O)cc2)c1 yielded an inhibition of -12.8%. Compound CC(C)NC(=O)c1cc(-n2cnnc2)ccc1Cl has an inhibition of 2.78%. COC(=O)c1ccc(CNC(=O)c2ccc(COc3ccccc3)cc2)cc1 gave an inhibition of 10.8%. Compound CCOC(=O)C1=C(c2ccccc2)Nc2ncnn2C1c1ccc(C(=O)O)cc1 (configuration not stated) has an inhibition of 1.92%. For CCOC(=O)C1=C(c2ccccc2)NC(=O)NC1c1ccc(OCC#N)c(OC)c1 (configuration not stated), the inhibition was -4.72%. CCOC(=O)C1=C(c2ccccc2)NC(=O)NC1c1ccc(OC)c(OC)c1 (configuration not stated) showed an inhibition of 2.41%. Cc1cc(C(=O)Nc2cc(C)on2)on1 gave an inhibition of 6.65%. With C=C[C@]1(C)C=C2CC[C@H]3[C@@](C)(CCC[C@@]3(C)C(=O)O)[C@@H]2CC1 the inhibition was 43.7%. With C=C/C(C)=C/CC1C(=C)CCC2C(C)(C(=O)O)CCCC12C (configuration not stated) the inhibition was 0.01%. For O=C(O)C1CCN(S(=O)(=O)c2ccc(N3CCOCC3)c([N+](=O)[O-])c2)CC1, the inhibition was -8.22%. With Cc1ccc(N(C(=O)CNC(=O)c2ccco2)C(C(=O)NCC2CCCO2)c2ccccc2)cc1C (configuration not stated) the inhibition was 16%. With CCNC(=O)C(C)Sc1ccc(Cl)cc1 (configuration not stated) the inhibition was 25.6%. For COc1ccc(-c2nnn(CC(=O)N(C3CCCCC3)C(C)C(=O)NC3CCCC3)n2)cc1OC (configuration not stated), the inhibition was 34.8%. For COc1ccc(-c2nnn(CC(=O)NC(=O)NC3CCCCC3)n2)cc1OC, the inhibition was 2.95%. For CCCCCn1c(=O)c(C(=O)Nc2ccccc2C)c(O)c2ccccc21, the inhibition was -22.9%. For CCCCCn1c(=O)c(C(=O)Nc2cccc(C)n2)c(O)c2ccccc21, the inhibition was -21.5%. Work on CCOC(=O)Cc1csc(NC(=O)c2c(O)c3c(n(CC(C)C)c2=O)CCCC3)n1 yielded an inhibition of 44.2%. CC(C)CCn1c(=O)c(C(=O)Nc2ccccc2S(N)(=O)=O)c(O)c2ccccc21 showed an inhibition of 17.2%.
